# Where “and” joins values, the source holds several entries; their conditions need not be identical. Equal entries are not always repeated. Inconclusive results are not listed. Entries that show only a call come without a potency. More than one record can exist for a structure, and the calls need not agree. Calls of active or inactive are those of the source. The call rests on the fitted dose curve; in most records, active means well fitted cell-killing curve with a large enough effect in the repeat runs; inconclusive means weak or mixed curves, or effect the other way; inactive means flat fitted curve, though single readings scatter.
# Experiment: qHTS assay to identify small molecule antagonists of the androgen receptor (AR) signaling pathway using the MDA cell line in the presence of 0.5 nM R1881 - cell viability counter screen (AID 1259242); further: nearly all actives have a fitted effect of over 45% in size
# Details: MDA-kb2 viability, CellTiter-Fluor protease fluorescence, 16 h; series mostly up to 92.4 µM
# Text: U.S. Tox21 Program National Center for Advancing Translational Sciences [NCATS] NIH Chemical Genomics Center [NCGC] U.S. Environmental Protection Agency [EPA] National Institutes of Environmental Health Sciences [NIEHS] National Toxicology Program [NTP] U.S. Food and Drug Administration [FDA] Tox21 Assay Overview: Androgen receptor (AR) is an important member of the nuclear receptor family. Its signaling plays a critical role in AR-dependent prostate cancer and other androgen related diseases. Considerable attention has been given in the past decades to develop methods to study and screen for the environmental chemicals that have the potential to interfere with metabolic homeostasis, reproduction, developmental and behavioral functions. Therefore AR binding assay for screening androgen antagonists can be used to identify potential endocrine disruptors. MDA-kb2 cells (from ATCC, deposited by Wilson et al.) were used to screen for AR inhibitors against Tox21 compound libraries. These cells are human breast carcinoma cells that were stably transfected with a luciferase reporter gene under control of the MMTV promoter that contains response elements for both androgen receptor (AR) and glucocorticoid receptor (GR). The current screening for identification of AR inhibitors against Tox21 libraries used lower concentration of (0.5 nM) R1881 as a stimulator. The cytotoxicity of the Tox21 compound libraries against MDA-kb2 cell line was tested by measuring live-cell protease activity using CellTiter-Fluor assay in the same wells.
# Tox21 Assay Protocol Summary: MDA-kb2 cells (cells cultured without CO2) were dispensed at 3,000 cells/well in 4 uL of culture medium into white wall/solid-bottom 1536-well plates (Corning Life Sciences, Corning, NY) using a Multidrop Combi (ThermoFisher Scientific, Waltham, MA) dispenser. After the assay plates were incubated at a 37C and 0% CO2 for 5 hr, 23 nL of compounds dissolved in DMSO, positive controls or DMSO only was transferred to the assay plate by a Pintool station (Kalypsys, San Diego, CA). The transfer of compounds was followed by the addition of 1 uL of 0.5 nM (final concentration) agonist (R1881)/culture medium using a Flying Reagent Dispenser (FRD, Aurora Discovery, San Diego, CA). The plates were incubated at 37C and 0% CO2 for 16 hr. For cytotoxicity assay, 1 uL of CellTiter-Fluor reagent (Promega Corporation, Madison, WI) was added to each well using the FRD and after 30 min incubation at 37C and 0% CO2, The fluorescence intensity was measured using ViewLux plate reader (PerkinElmer, Shelton, CT).
# Potency means the concentration at half of the fitted maximal effect.
row,Structure (SMILES),Potency
1,O=c1[nH]sc2cc(Cl)ccc12,inactive
2,CC(C)C(C)(C)C(C)(C)C(C)(C)S,inactive
3,Clc1ccccc1C(c1ccccc1)(c1ccccc1)n1ccnc1,43.3 µM (active) and inactive
4,CCCC/C=C/CCCCO,inactive
5,CC(=O)OCC(C)OC(C)=O (stereo not given),inactive
6,S=c1[nH]c2ccccc2s1,inactive
7,CC(C)c1ccc2c(c1)CC[C@H]1[C@](C)(CN)CCC[C@]21C,48.6 µM (active)
8,c1ccc(CSCc2ccccc2)cc1,inactive
9,C[C@@H]1C[C@H]2[C@@H]3CCC4=CC(=O)C=C[C@]4(C)[C@@]3(Cl)[C@@H](O)C[C@]2(C)[C@@]1(OC(=O)c1ccco1)C(=O)CCl,inactive
10,C[C@H]1[C@H]2CC[C@H]3[C@@H]4CC=C5C[C@@H](N(C)C)CC[C@]5(C)[C@H]4CC[C@]23CN1C,inactive
11,CCCC(c1cc(C(C)(C)C)c(O)cc1C)c1cc(C(C)(C)C)c(O)cc1C,49.2 µM (active)
12,Cc1cccc(N(C)C(=S)Oc2ccc3c(c2)C2CCC3C2)c1 (stereo not given),inactive
13,CCN(C(=O)N(CC)c1ccccc1)c1ccccc1,inactive
14,CC(C)OC(=O)c1cc2c(OCC(O)CNC(C)(C)C)cccc2[nH]1 (stereo not given),inactive
15,Fc1ccc([C@@H]2CCNC[C@H]2COc2ccc3c(c2)OCO3)cc1,inactive
16,O=C1CCCCCN1SSN1CCCCCC1=O,inactive
17,N#CC1(c2ccc(F)cc2)CCC(=O)CC1,inactive
18,COc1c(C)c2c(c(O)c1C/C=C(\C)CCC(=O)O)C(=O)OC2,inactive
19,Cc1ccc(-n2nc(C(C)(C)C)cc2NC(=O)Nc2ccc(OCCN3CCOCC3)c3ccccc23)cc1,inactive
20,CC(C)(C)c1ccc(C(=O)O)cc1,inactive

row,Structure (SMILES),Potency
1,CN1CCC(Nc2ncc3ncnc(Nc4ccc(F)c(Cl)c4)c3n2)CC1,inactive
2,COc1cc(-c2ccc(N=C=O)c(OC)c2)ccc1N=C=O,inactive
3,Clc1ccc2nsnc2c1NC1=NCCN1,inactive
4,C1CCCC1,inactive
5,O=[N+]([O-])c1ccccc1Nc1ccccc1,inactive
6,CC(C)(C)CC(C)(C)c1ccc(OCCOCC[N+](C)(C)Cc2ccccc2)cc1,43.2 µM (active) and 21.1 µM (active)
7,O=C(NO)C1(NS(=O)(=O)c2ccc(Oc3ccc(F)cc3)cc2)CCOCC1,inactive
8,Oc1cccc(-c2c3nc(c(-c4cccc(O)c4)c4ccc([nH]4)c(-c4cccc(O)c4)c4nc(c(-c5cccc(O)c5)c5ccc2[nH]5)CC4)C=C3)c1,7.5 µM (active)
9,C/C=C1/C(=O)C[C@H]2[C@@H]3CCC4=CC(=O)CC[C@]4(C)[C@H]3CC[C@]12C,inactive
10,NNC(=O)c1cccc(C(=O)NN)c1,inactive
11,CCN(CC)CCNC(=O)c1c(C)[nH]c(/C=C2\C(=O)Nc3ccc(F)cc32)c1C,29.8 µM (active)
12,COC(=O)C1=C(C)NC(C)=C(C(=O)OCCc2ccc(N3CCN(C(c4ccccc4)c4ccccc4)CC3)cc2)C1c1cccc([N+](=O)[O-])c1 (stereo not given),inactive
13,C/C(=C(/OCCOc1ccc(Cl)cc1)c1ccc(Cl)cc1Cl)n1ccnc1,inactive
14,CC(=O)N1CCN(c2ccc(OC[C@H]3CO[C@](Cn4ccnc4)(c4ccc(Cl)cc4Cl)O3)cc2)CC1,61.1 µM (active)
15,COc1cc(/C=C/C(=O)O[C@H]2CC[C@]34C[C@]35CC[C@]3(C)[C@@H]([C@H](C)CCC=C(C)C)CC[C@@]3(C)[C@@H]5CC[C@H]4C2(C)C)ccc1O,inactive
16,OC1(c2ccc(Cl)c(C(F)(F)F)c2)CCN(CCCC(c2ccc(F)cc2)c2ccc(F)cc2)CC1,13.3 µM (active)
17,Clc1ccc(C(Cn2ccnc2)OCc2ccc(Sc3ccccc3)cc2)c(Cl)c1 (stereo not given),inactive
18,CCC(C)Nc1ccc(NC(C)CC)cc1 (stereo not given),24.8 µM (active)
19,CCCCCCCCn1sc(Cl)c(Cl)c1=O,15.4 µM (active)
20,C[n+]1cc2c3c(ccc2c2ccc4cc5c(cc4c21)OCO5)OCO3,10.3 µM (active)
